Laboratory results published in PubChem BioAssay (Tox21).
Values joined by “and” are separate entries in the source; they are usually repeats but may differ in a detail not shown here. Equal values may be shown once. Inconclusive results are not listed. Active and inactive are the calls of the source. Unless noted, calls follow the shape of the dose curve; as a rule, active = well fitted curve in the direction sought with a large enough effect in the repeat runs; inconclusive = weak or mixed curves; inactive = no such curve, though single readings can be large; an effect the other way counts as inactive or inconclusive.

How the values were obtained:
[1] = qHTS assay for small molecules that induce genotoxicity in human embryonic kidney cells expressing luciferase-tagged ATAD5 (AID 651632); also: nearly all actives have a fitted effect of over 15% in size
How it was run: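 Test compounds were delivered by pin tool onto HEK293T reporter cells (2,000/well) expressing ATAD5 fused to luciferase. After 16 hr at 37C, 5% CO2, Amplite was added for 30 min at room temperature and luminescence was measured.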

[2] = qHTS assay for small molecule agonists of the p53 signaling pathway - cell viability (AID 651633; calls by dose curve;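 also: p53RE-bla HCT reporter cells with a stable beta-lactamase p53 reporter; series mostly up to about 83 µM; nearly all actives have a fitted effect of over 30% in size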)
How it was run: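 p53RE-bla cells, seeded at 4,000 per well and rested 5 h at 37 C/5% CO2, received compounds in DMSO for 16 h at 37 C. CellTiter-Glo was then added, and luminescence was read after 30 min at room temperature to gauge cytotoxicity.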

[3] = qHTS assay for small molecules that induce genotoxicity in human embryonic kidney cells expressing luciferase-tagged ATAD5 - cell viability (AID 651634; calls by dose curve; also: nearly all actives have a fitted effect of over 25% in size)
How it was run: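 Quantitative high-throughput format. HEK293T cells expressing ATAD5 fused to luciferase were plated at 2,000 cells/well and treated 15.5 hr with compound versus DMSO. Viability was determined by fluorescent live-cell protease substrate, 30 min at 37C.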

[4] = qHTS assay for small molecule disruptors of the mitochondrial membrane potential - cell viability (AID 720634; calls by dose curve;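 also: human HepG2 liver cancer cells; series mostly up to about 83 µM; nearly all actives have a fitted effect of over 20% in size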)
How it was run: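 Same-well counter-screen: following the MMP dye addition, CellTiter-Glo was added to 1 hr compound-treated HepG2 cells and luminescence read after 30 min at room temperature.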

[5] = qHTS assay to test for compound auto fluorescence at 590 nm (red) in HepG2 cells (AID 720674)
How it was run: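 Compound auto-fluorescence is scored relative to Rose Bengal sodium, measured at 540/590 nm in live HepG2 cultures after 1 hr compound contact (37 C, 5% CO2).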

[6] = qHTS assay to test for compound auto fluorescence at 535 nm (green) in HepG2 cells (AID 720675)
[7] = qHTS assay to test for compound auto fluorescence at 460 nm (blue) in HEK293 cells (AID 720678)
How it was run: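 Blue-channel (Ex/Em 405/460 nm) intensity measured in HEK293 cultures after overnight compound exposure at 37C; signal expressed relative to triamterene. Cells plated 2,000 per well in 10% dialyzed FBS medium and allowed 4-5 hr to attach.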

[8] = qHTS assay to test for compound auto fluorescence at 590 nm (red) in HEK293 cells (AID 720679)
How it was run: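 Red-channel autofluorescence (Ex/Em 540/590 nm; Rose Bengal sodium reference) was measured after overnight 37C, 5% CO2 exposure of attached HEK293 cells, 2,000 per well in medium with 10% dialyzed FBS.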

[9] = qHTS assay to test for compound auto fluorescence at 535 nm (green) in HEK293 cells (AID 720680)
[10] = qHTS assay to test for compound auto fluorescence at 460 nm (blue) in HEK293 cell free culture (AID 720681)
How it was run: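 Test compounds were pinned into cell-free culture medium (DMEM with 10% FBS) and fluorescence was read directly at Ex/Em 405/460 nm. Signals were expressed as fluorescence equivalents of triamterene, with DMSO vehicle as control.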

[11] = qHTS assay to test for compound auto fluorescence at 590 nm (red) in HEK293 cell free culture (AID 720683)
How it was run: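 Tox21 10K library compounds were pinned into cell-free DMEM with 10% FBS and fluorescence was read at excitation 540 nm. Activity is expressed as Rose Bengal sodium equivalency.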

[12] = qHTS assay to test for compound auto fluorescence at 590 nm (red) in HepG2 cell free culture (AID 720684)
How it was run: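 Readout: intrinsic compound fluorescence at 590 nm emission after 540 nm excitation, scaled to Rose Bengal sodium. Matrix was cell-free MEM with 10% FBS; DMSO vehicle wells served as control.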

[13] = qHTS assay to test for compound auto fluorescence at 460 nm (blue) in HepG2 cell free culture (AID 720685)
How it was run: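 Cell-free plates of MEM plus 10% FBS received 23 nL compound or DMSO vehicle; blue-channel (405/460 nm) intensity scored against triamterene as reference fluorophore.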

[14] = qHTS assay to test for compound auto fluorescence at 535 nm (green) in HepG2 cell free culture (AID 720686)
[15] = qHTS assay to test for compound auto fluorescence at 460 nm (blue) in HepG2 cells (AID 720687)
How it was run: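 Cells (2,000/well in MEM with 10% FBS) attached overnight at 37 C, then were exposed to compound or DMSO for 1 hr at 37 C, 5% CO2. Fluorescence read at Ex/Em 405/460 nm, expressed as triamterene-equivalent signal.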

[16] = qHTS assay to identify small molecule antagonists of the glucocorticoid receptor (GR) signaling pathway - cell viability counter screen (AID 720693); also: nearly all actives have a fitted effect of over 55% in size
[17] = qHTS assay for identifying genotoxic compounds that show differential cytotoxicity against isogenic chicken DT40 cell lines with known DNA damage response pathways - wild type cell line (AID 743012); also: potency is read from the fitted curve at half-maximal effect; nearly all actives have a fitted effect of over 60% in size
How it was run: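 300 wt DT40 cells/well; cpd (DMSO) pintool-transferred after ~0.5 h at 37 C/5% CO2; 40 h incubation; CellTiter-Glo added, 30 min RT; luminescence read.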

[18] = qHTS assay for identifying genotoxic compounds that show differential cytotoxicity against isogenic chicken DT40 cell lines with known DNA damage response pathways - Rev3 mutant cell line (AID 743014); also: potency is read from the fitted curve at half-maximal effect; nearly all actives have a fitted effect of over 55% in size
[19] = qHTS assay for identifying genotoxic compounds that show differential cytotoxicity against isogenic chicken DT40 cell lines with known DNA damage response pathways - Rad54/Ku70 mutant cell line (AID 743015); also: potency is read from the fitted curve at half-maximal effect; nearly all actives have a fitted effect of over 60% in size
[20] = qHTS assay to identify small molecule antagonists of the androgen receptor (AR) signaling pathway - cell viability counter screen (AID 743033; also: nearly all actives have a fitted effect of over 45% in size)
[21] = qHTS assay to identify small molecule antagonists of the androgen receptor (AR) signaling pathway using the MDA cell line - cell viability counter screen (AID 743041; also: nearly all actives have a fitted effect of over 45% in size)
How it was run: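 qHTS viability read-out; MDA-kb2 AR-luc; R1881-stimulated; 16 h exposure at 37C, 0% CO2; CellTiter-Fluor, 30 min; fluorescence intensity.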

[22] = qHTS assay to identify small molecule antagonists of the thyroid receptor (TR) signaling pathway (AID 743065); also: series mostly up to about 70 µM; nearly all actives have a fitted effect of over 55% in size
How it was run: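 GH3.TRE-Luc rat pituitary cells carrying two TR response elements driving luciferase were plated for 4 h, given compound plus 1 nM T3 (final), and incubated 23.5 h at 37 C. ONE-Glo luminescence measured reporter inhibition; CellTiter-Fluor fluorescence tracked cytotoxicity.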

[23] = tested on: thyroid hormone receptor (rat, GH3 cells); test: qHTS assay to identify small molecule agonists of the thyroid receptor (TR) signaling pathway (AID 743066; calls by dose curve)
[24] = target: Estrogen receptor (Homo sapiens) (UniProt P03372); test: qHTS assay to identify small molecule antagonists of the estrogen receptor alpha (ER-alpha) signaling pathway (AID 743069; active = well fitted curve in the direction sought with a large enough effect in the signal ratio in the repeat runs, not every such curve was filed as active; the % refers to the signal ratio)
How it was run: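 Screening used a UAS-driven beta-lactamase reporter integrated into HEK293 cells expressing ER-alpha, stimulated with 17beta-estradiol alongside test compounds over 18 hr at 37C; signal came from LiveBLAzer B/G FRET fluorescence.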

[25] = qHTS assay to identify small molecule antagonists of the estrogen receptor alpha (ER-alpha) signaling pathway - cell viability counter screen (AID 743074; calls by dose curve; also: nearly all actives have a fitted effect of over 45% in size)
[26] = target: Estrogen receptor (Homo sapiens) (UniProt P03372); test: qHTS assay to identify small molecule agonists of the estrogen receptor alpha (ER-alpha) signaling pathway (AID 743075; calls by dose curve)
[27] = target: Estrogen receptor (Homo sapiens) (UniProt P03372); test: qHTS assay to identify small molecule agonists of the estrogen receptor alpha (ER-alpha) signaling pathway using the BG1 cell line (AID 743079); also: nearly all actives have a fitted effect of over 20% in size
[28] = qHTS assay to identify small molecule antagonists of the estrogen receptor alpha (ER-alpha) signaling pathway using the BG1 cell line (AID 743080; calls by dose curve;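 also: BG1 cells stimulated with 17beta-estradiol alongside compound; series mostly up to about 70 µM; nearly all actives have a fitted effect of over 25% in size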)
How it was run: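 Luciferase inhibition measured with ONE-Glo after 30 min at RT in BG1Luc4E2 cells given test compounds and 17beta-estradiol for 21.5 h at 37 C; CellTiter-Fluor viability read in the same wells beforehand.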

[29] = qHTS assay to identify small molecule antagonists of the estrogen receptor alpha (ER-alpha) signaling pathway using the BG1 cell line - cell viability counter screen (AID 743081);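 also: compound given together with 17beta-estradiol as the ER stimulus; series mostly up to about 70 µM; nearly all actives have a fitted effect of over 45% in size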
Aromatase (Homo sapiens) = Aromatase (Homo sapiens) (UniProt P11511); test: qHTS assay to identify aromatase inhibitors (AID 743083); also: potency is read from the fitted curve at half-maximal effect; nearly all actives have a fitted effect of over 55% in size
[30] = qHTS assay to identify aromatase inhibitors - cell viability counter screen (AID 743084)
[31] = target: Aryl hydrocarbon receptor (Homo sapiens) (UniProt P35869); test: qHTS assay to identify small molecule that activate the aryl hydrocarbon receptor (AhR) signaling pathway (AID 743085); also: potency is read from the fitted curve at half-maximal effect; nearly all actives have a fitted effect of over 15% in size
How it was run: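 HepG2 cells (HG2L7.5c1) stably carrying a firefly luciferase reporter driven by 20 dioxin responsive elements were exposed to compound for 24 h at 37C after a 5 h settling period; luminescence rise (ONE-Glo) indicated activation.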

[32] = qHTS assay to identify small molecule that activate the aryl hydrocarbon receptor (AhR) signaling pathway - cell viability counter screen (AID 743086)
How it was run: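 HepG2-AhR-luc (HG2L7.5c1) cells, 4000/well, were preincubated 5 h at 37C, exposed to compound in qHTS format for 24 hr at 37C, then given CellTiter-Fluor for 30 min; viability was read as fluorescence in the reporter wells.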

[33] = target: Peroxisome proliferator-activated receptor gamma (Homo sapiens) (UniProt P37231); test: qHTS assay to identify small molecule agonists of the peroxisome proliferator-activated receptor gamma (PPARg) signaling pathway (AID 743094; active = well fitted activation curve with a large enough effect in the signal ratio in the repeat runs, not every such curve was filed as active; the % refers to the signal ratio)
How it was run: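 Cell-based bla reporter, HEK293H background, PPARg-driven UAS. Pre-incubation 5 h, 37C, 5% CO2. Compound 17 h, 37C. Substrate 1 h RT; fluorescence.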

[34] = qHTS assay to identify small molecule antagonists of the estrogen receptor alpha (ER-alpha) signaling pathway using the BG1 cell line in the presence of 0.1 nM 17-beta-estradiol - cell viability counter screen (AID 1259241); also: nearly all actives have a fitted effect of over 40% in size
How it was run: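 VM7Luc4E2 cells (endogenous ER-alpha, 4×ERE-luciferase), hormone-starved 5 days in charcoal-stripped FBS, were treated with compounds plus 0.1 nM 17beta-estradiol for 22 hr at 37C; viability read in same wells as CellTiter-Fluor live-cell protease fluorescence.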

[35] = qHTS assay to identify small molecule antagonists of the androgen receptor (AR) signaling pathway using the MDA cell line in the presence of 0.5 nM R1881 - cell viability counter screen (AID 1259242); also: nearly all actives have a fitted effect of over 45% in size
How it was run: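 Human breast carcinoma MDA-kb2 cells, cultured without CO2, receive compounds alongside 0.5 nM (final) R1881 agonist. After 16 hr at 37C, viability is taken as live-cell protease signal.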

[36] = target: Estrogen receptor (Homo sapiens) (UniProt P03372); test: qHTS assay to identify small molecule antagonists of the estrogen receptor alpha (ER-alpha) signaling pathway using the BG1 cell line in the presence of 0.1 nM 17-beta-estradiol (AID 1259244); also: nearly all actives have a fitted effect of over 50% in size
How it was run: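 Seeding of stripped-serum-adapted VM7Luc4E2 cells, 24 h attachment, compound transfer, then 0.1 nM final 17beta-estradiol; after 22 h incubation, ONE-Glo reagent and luminescence reading.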

[37] = qHTS assay to identify small molecule phospholipidosis (PLD) inducers (AID 1259344; active = well fitted curve in the direction sought with a large enough effect; an effect the other way counts as inactive or inconclusive)
How it was run: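 Cells (HepG2, 900 per well) attach for 4 h, receive LipidTOX Red and compound together, incubate 24 h at 37 C, are fixed 30 min with paraformaldehyde/Hoechst, then imaged at one site per well.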

[38] = target: Estrogen receptor (Homo sapiens) (UniProt P03372); test: qHTS assay to identify small molecule agonists of the estrogen receptor alpha (ER-alpha) signaling pathway in the presence of an antagonist (AID 1259383; calls by dose curve; also: top concentration of the series differs between compounds; nearly all actives have a fitted effect of over 15% in size)
How it was run: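 ER-alpha agonism measured under antagonist challenge: 10.0nM ICI-182,780 (final) plus compound, 15 concentrations, 22hr, VM7Luc4E2 ERE-luciferase cells. Read by luminescence.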

[39] = target: Acetylcholinesterase (Homo sapiens) (UniProt P22303); test: Acetylcholinesterase (AChE) small molecule antagonists: colormetric cell-based qHTS assay (AID 1347395; calls by dose curve; also: nearly all actives have a fitted effect of over 30% in size)
How it was run: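 SH-SY5Y cells, plated overnight at 37 C, were exposed to compounds for 30 min at 37 C and 5% CO2. Acetylthiocholine plus DTNB was then added, and thiocholine from endogenous AChE was quantified colorimetrically after 90 min at 37 C.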

[40] = target: Acetylcholinesterase (Homo sapiens) (UniProt P22303); test: Acetylcholinesterase (AChE) small molecule antagonists: enzyme-based qHTS assay (AID 1347397; calls by dose curve; also: nearly all actives have a fitted effect of over 55% in size); details: Potency: AChE enzyme activity inhibition; outcome: AChE enzyme activity inhibition
How it was run: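 Tox21 library chemicals are tested in qHTS format against recombinant human AChE. The enzyme, dispensed at 50 mU/mL, sits with compound for 30 min at room temperature. A DTNB–acetylthiocholine cocktail follows, and colour is read after 10 min.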

[41] = target: Acetylcholinesterase (Homo sapiens) (UniProt P22303); test: Acetylcholinesterase (AChE) small molecule antagonists: fluorescence cell-based qHTS assay (AID 1347398; calls by dose curve; also: nearly all actives have a fitted effect of over 50% in size); details: Potency: AChE activity; outcome: AChE activity
How it was run: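 Cellular AChE inhibition: SH-SY5Y cells treated with test chemical for 30 min at 37 C, then acetylthiocholine hydrolysis followed over 40 min at room temperature via thiocholine-reactive Thiolite Green fluorescence (490/520 nm).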

[42] = target: Acetylcholinesterase (Homo sapiens) (UniProt P22303); test: Acetylcholinesterase (AChE) small molecule antagonists: enzyme-based qHTS assay with human liver microsomes (AID 1347399; calls by dose curve; also: nearly all actives have a fitted effect of over 60% in size); details: Potency: qHTS inhibition; outcome: qHTS inhibition
How it was run: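 Recombinant human AChE (50 mU/mL in the enzyme mix) and human liver microsomes (0.25 mg/mL final) were preincubated with compound and NADPH (0.25 mg/mL final) for 30 min at 37 C. Acetylthiocholine/DTNB was then added; thiocholine was read colorimetrically after 10 min at room temperature.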

Measured: Potency

Chain of Estrogen receptor (Homo sapiens) (P03372 whole entry, looked up): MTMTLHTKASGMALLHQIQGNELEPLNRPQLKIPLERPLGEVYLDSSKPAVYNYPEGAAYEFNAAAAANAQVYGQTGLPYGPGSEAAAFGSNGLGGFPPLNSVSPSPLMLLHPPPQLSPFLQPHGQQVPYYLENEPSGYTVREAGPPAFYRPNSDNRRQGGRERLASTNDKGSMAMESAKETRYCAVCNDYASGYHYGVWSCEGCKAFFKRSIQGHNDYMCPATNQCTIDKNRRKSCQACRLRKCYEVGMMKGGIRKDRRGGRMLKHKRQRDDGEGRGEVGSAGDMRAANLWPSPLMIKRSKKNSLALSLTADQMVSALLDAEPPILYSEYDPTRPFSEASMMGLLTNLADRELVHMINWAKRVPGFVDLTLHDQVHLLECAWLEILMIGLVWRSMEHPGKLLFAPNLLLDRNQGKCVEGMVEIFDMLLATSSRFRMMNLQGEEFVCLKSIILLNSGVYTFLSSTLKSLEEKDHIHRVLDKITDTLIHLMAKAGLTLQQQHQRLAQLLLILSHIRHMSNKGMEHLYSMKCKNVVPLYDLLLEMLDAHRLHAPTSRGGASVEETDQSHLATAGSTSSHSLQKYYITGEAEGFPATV
Chain of Acetylcholinesterase (Homo sapiens) (P22303 whole entry, looked up): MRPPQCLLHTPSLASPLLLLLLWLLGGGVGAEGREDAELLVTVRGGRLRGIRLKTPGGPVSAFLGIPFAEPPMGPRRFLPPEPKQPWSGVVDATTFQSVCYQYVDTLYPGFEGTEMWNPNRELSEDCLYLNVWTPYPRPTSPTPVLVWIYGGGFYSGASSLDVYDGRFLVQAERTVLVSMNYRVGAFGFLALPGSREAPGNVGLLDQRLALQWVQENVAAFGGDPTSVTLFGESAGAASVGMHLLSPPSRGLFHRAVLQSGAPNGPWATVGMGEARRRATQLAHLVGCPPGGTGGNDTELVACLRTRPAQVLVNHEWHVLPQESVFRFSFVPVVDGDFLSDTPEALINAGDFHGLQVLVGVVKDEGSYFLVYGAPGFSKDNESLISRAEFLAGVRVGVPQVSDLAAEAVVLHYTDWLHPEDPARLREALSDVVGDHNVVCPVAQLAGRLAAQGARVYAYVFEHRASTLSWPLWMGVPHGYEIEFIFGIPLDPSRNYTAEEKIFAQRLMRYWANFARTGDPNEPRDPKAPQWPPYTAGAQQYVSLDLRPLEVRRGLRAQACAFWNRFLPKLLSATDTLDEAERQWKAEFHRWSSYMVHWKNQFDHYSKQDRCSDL
Chain of Aryl hydrocarbon receptor (Homo sapiens) (P35869 whole entry, looked up): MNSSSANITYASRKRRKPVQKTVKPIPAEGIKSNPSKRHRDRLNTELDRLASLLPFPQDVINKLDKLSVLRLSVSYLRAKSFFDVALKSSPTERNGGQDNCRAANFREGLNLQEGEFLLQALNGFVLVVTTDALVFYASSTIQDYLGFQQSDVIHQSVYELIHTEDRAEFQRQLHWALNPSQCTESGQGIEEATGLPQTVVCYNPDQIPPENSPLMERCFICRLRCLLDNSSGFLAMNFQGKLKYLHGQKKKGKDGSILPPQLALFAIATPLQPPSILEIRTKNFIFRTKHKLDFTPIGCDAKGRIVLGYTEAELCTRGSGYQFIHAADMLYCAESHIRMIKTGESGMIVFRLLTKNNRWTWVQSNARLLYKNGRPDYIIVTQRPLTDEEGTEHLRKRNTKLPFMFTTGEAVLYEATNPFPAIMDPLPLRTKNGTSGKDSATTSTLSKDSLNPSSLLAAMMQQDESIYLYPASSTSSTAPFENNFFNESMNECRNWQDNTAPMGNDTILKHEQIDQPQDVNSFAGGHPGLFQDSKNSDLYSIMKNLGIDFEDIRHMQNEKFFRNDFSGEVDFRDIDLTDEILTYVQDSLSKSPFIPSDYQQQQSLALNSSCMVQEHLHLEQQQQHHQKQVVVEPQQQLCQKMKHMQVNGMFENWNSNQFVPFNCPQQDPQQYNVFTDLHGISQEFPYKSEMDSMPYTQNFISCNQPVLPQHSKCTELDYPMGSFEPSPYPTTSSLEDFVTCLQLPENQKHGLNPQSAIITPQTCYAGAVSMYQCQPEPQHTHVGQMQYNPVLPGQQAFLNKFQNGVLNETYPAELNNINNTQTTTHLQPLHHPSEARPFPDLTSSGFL
Chain of Peroxisome proliferator-activated receptor gamma (Homo sapiens) (P37231 whole entry, looked up): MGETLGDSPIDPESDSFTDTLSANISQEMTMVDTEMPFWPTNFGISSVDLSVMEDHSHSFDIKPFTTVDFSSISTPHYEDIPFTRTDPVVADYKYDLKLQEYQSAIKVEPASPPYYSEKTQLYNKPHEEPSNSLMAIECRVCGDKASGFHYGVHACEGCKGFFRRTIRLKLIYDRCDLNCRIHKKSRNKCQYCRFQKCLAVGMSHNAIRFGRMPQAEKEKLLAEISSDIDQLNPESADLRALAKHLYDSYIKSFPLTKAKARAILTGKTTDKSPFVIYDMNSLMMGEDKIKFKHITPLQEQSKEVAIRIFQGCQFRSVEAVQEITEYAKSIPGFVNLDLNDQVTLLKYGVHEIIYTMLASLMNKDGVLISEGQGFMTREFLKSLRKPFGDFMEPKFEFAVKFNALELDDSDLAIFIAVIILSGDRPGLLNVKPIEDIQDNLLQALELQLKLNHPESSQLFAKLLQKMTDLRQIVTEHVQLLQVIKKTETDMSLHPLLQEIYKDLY
Chain of Aromatase (Homo sapiens) (P11511 whole entry, looked up): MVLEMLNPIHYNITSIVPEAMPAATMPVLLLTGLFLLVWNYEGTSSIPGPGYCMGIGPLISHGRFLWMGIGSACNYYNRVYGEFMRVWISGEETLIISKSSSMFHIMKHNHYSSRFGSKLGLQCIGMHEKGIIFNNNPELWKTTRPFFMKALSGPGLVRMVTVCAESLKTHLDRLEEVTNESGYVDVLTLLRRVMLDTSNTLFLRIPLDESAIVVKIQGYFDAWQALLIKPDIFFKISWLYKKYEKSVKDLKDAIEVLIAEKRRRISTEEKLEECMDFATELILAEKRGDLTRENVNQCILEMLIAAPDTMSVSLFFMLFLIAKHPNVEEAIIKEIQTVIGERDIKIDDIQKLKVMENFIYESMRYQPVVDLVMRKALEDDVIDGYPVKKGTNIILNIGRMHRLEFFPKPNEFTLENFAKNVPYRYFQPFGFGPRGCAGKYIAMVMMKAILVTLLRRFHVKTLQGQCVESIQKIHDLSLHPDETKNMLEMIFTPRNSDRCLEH

CCC1(c2cnc[nH]2)Cc2ccccc2C1
active: [17] 21.1 µM and 26.6 µM | [18] 26.6 µM | [19] 26.6 µM | Aromatase (Homo sapiens) 26.6 µM | [31] 23.7 µM and 8.41 µM
inactive: all other assays above
